Measured values: PubChem BioAssay (NCATS)
“And” between values parts separate entries of the source, which are not always exact repeats. Equal entries are not always repeated. Records with an inconclusive call do not appear. Some compounds were tested as several samples or in several runs, with calls that do not always agree. The source made the active and inactive calls. The call rests on the fitted dose curve; in most records, active means well fitted curve in the direction sought with a large enough effect; inconclusive means small, poorly fitted or top-dose-only effect, or another doubt; inactive means no such curve, though single readings can be large; an effect the other way counts as inactive or inconclusive.

Columns and labels:
CASKI = test: Primary qHTS to identify gynecologic anti-cancer compounds using libraries of approved drugs and bioactive compounds (AID 1345084); conditions: Gynecologic cancer cell panel viability, ATPlite luminescence, 48 h; series mostly up to 57.5 µM; further: nearly all actives have a fitted effect of over 55% in size
How it was run: (§1)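 ATP-based viability (ATPlite), 1,000 cells/well, 16 h pre-incubation, 48 h compound at 37 C, 5% CO2, 15 min RT before read.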

Es-2 = test: as above; conditions: Gynecologic cancer cell panel viability, ATPlite luminescence, 48 h; series mostly up to 57.5 µM
How it was run: as §1

HeLa = test: as above; conditions: Gynecologic cancer cell panel viability, ATPlite luminescence, 48 h; series mostly up to 57.5 µM
How it was run: as §1

Hek293T = test: as above; conditions: Gynecologic cancer cell panel viability, ATPlite luminescence, 48 h, control line for the selectivity index; series mostly up to 57.5 µM
How it was run: as §1

JEG-3 = test: as above; conditions: Gynecologic cancer cell panel viability, ATPlite luminescence, 48 h; series mostly up to 57.5 µM
How it was run: as §1

Tov-21-G = test: as above; conditions: Gynecologic cancer cell panel viability, ATPlite luminescence, 48 h; series mostly up to 57.5 µM
How it was run: as §1

Tov112D = test: as above; conditions: Gynecologic cancer cell panel viability, ATPlite luminescence, 48 h; series mostly up to 57.5 µM
How it was run: as §1

MKL-1 = test: qHTS assay to identify novel small-molecules to repurpose for Merkel cell carcinoma treatment (AID 1296009); conditions: MCC and control cell lines, CellTiter-Glo viability, 72 h; series mostly up to 46 µM; further: nearly all actives have a fitted effect of over 60% in size
How it was run: (§2)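 Luminescence from CellTiter-Glo, read 10 min after addition at room temperature, reported viability following a 72 hr, 37 degree celsius treatment with NPC or MIPE compounds in titration; values normalized to plate controls.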

MKL-2 = test: as above; conditions: MCC and control cell lines, CellTiter-Glo viability, 72 h; series mostly up to 46 µM
How it was run: as §2

UISO = test: as above; conditions: MCC and control cell lines, CellTiter-Glo viability, 72 h; series mostly up to 46 µM
How it was run: as §2

OV90 = test: Primary qHTS to identify gynecologic anti-cancer compounds using libraries of approved drugs and bioactive compounds (AID 1345084); conditions: Gynecologic cancer cell panel viability, ATPlite luminescence, 48 h; series mostly up to 57.5 µM; further: nearly all actives have a fitted effect of over 55% in size
How it was run: as §1

SKOV3 = test: as above; conditions: Gynecologic cancer cell panel viability, ATPlite luminescence, 48 h; series mostly up to 57.5 µM
How it was run: as §1

MCC-13 = test: qHTS assay to identify novel small-molecules to repurpose for Merkel cell carcinoma treatment (AID 1296009); conditions: MCC and control cell lines, CellTiter-Glo viability, 72 h; series mostly up to 46 µM; further: nearly all actives have a fitted effect of over 60% in size
How it was run: as §2

NIH3T3 = test: as above; conditions: MCC and control cell lines, CellTiter-Glo viability, 72 h; at 44.8 µM (top of the series) unless noted
How it was run: as §2

WaGa = test: as above; conditions: MCC and control cell lines, CellTiter-Glo viability, 72 h; series mostly up to 46 µM
How it was run: as §2

C33A = test: Primary qHTS to identify gynecologic anti-cancer compounds using libraries of approved drugs and bioactive compounds (AID 1345084); conditions: Gynecologic cancer cell panel viability, ATPlite luminescence, 48 h; series mostly up to 57.5 µM; further: nearly all actives have a fitted effect of over 55% in size
How it was run: as §1

CAOV3 = test: as above; conditions: Gynecologic cancer cell panel viability, ATPlite luminescence, 48 h; series mostly up to 57.5 µM
How it was run: as §1

PA-1 = test: as above; conditions: Gynecologic cancer cell panel viability, ATPlite luminescence, 48 h; series mostly up to 57.5 µM
How it was run: as §1

MCC-26 = test: qHTS assay to identify novel small-molecules to repurpose for Merkel cell carcinoma treatment (AID 1296009); conditions: MCC and control cell lines, CellTiter-Glo viability, 72 h; series mostly up to 46 µM; further: nearly all actives have a fitted effect of over 60% in size
How it was run: as §2

Measured: Potency
Potency means the concentration at half of the fitted maximal effect.

CC[C@H]1CN2CCc3cc(OC)c(OC)cc3[C@@H]2C[C@@H]1C[C@H]1NCCc2cc(OC)c(OC)cc21
active: CASKI 0.355 µM | Es-2 447 nM | HeLa 0.398 µM | Hek293T 0.282 µM | JEG-3 11.2 µM | Tov-21-G 3.55 µM | Tov112D 0.355 µM

CNCC(O)c1ccc(O)c(O)c1 (configuration not stated)
active: MKL-1 16.8 µM | MKL-2 13.3 µM | UISO 16.8 µM | SKOV3 28.2 µM
inactive: HeLa | Hek293T | JEG-3 | OV90 | Tov-21-G | Tov112D

NC1CCN(c2cccc(Cl)n2)CC1
not listed: PA-1 | MCC-26
inactive: all other assays above

CC(=O)c1ccc2c(c1)N(CCCN(C)C)c1ccccc1S2
active: WaGa 26.6 µM
not listed: HeLa | MKL-2 | OV90 | SKOV3 | NIH3T3 | MCC-26
inactive: all other assays above

CSc1ccc2c(c1)N(CCC1CCCCN1C)c1ccccc1S2 (configuration not stated)
active: MCC-13 26.6 µM | MKL-1 11.9 µM | MKL-2 3.35 µM | UISO 26.6 µM | WaGa 23.7 µM | Tov112D 28.2 µM
inactive: Es-2 | HeLa | Hek293T

CNCCC(Oc1ccc(C(F)(F)F)cc1)c1ccccc1 (configuration not stated)
active: MKL-1 26.6 µM | WaGa 21.1 µM
inactive: JEG-3 | Tov112D

CCN(CC)CCNC(=O)c1c(C)[nH]c(/C=C2\C(=O)Nc3ccc(F)cc32)c1C
inactive: C33A | Hek293T | JEG-3 | Tov112D
active: MCC-13 23.7 µM | MKL-1 2.99 µM | MKL-2 2.99 µM | UISO 11.9 µM | WaGa 11.9 µM | OV90 10 µM | PA-1 10 µM | SKOV3 8.91 µM

[Cl][In]([Cl])[Cl]
not listed: Hek293T | UISO | MCC-13 | NIH3T3 | CAOV3
inactive: all other assays above

CN(C)CCCN1c2ccccc2CCc2ccccc21
active: WaGa 23.7 µM
inactive: MCC-13 | MCC-26 | MKL-1 | C33A | CAOV3 | CASKI | JEG-3

OCCN1CCN(CCCN2c3ccccc3Sc3ccc(Cl)cc32)CC1
active: UISO 26.6 µM | C33A 20 µM | CAOV3 25.1 µM | CASKI 25.1 µM | OV90 15.8 µM | SKOV3 28.2 µM | Tov112D 25.1 µM
inactive: HeLa

CC1=C(CC(=O)O)c2cc(F)ccc2/C1=C\c1ccc(S(C)(=O)=O)cc1
not listed: MKL-2 | UISO | NIH3T3 | WaGa
inactive: all other assays above

CCCCN(CCCC)CC(O)c1cc(Cl)cc2c1-c1ccc(Cl)cc1/C2=C/c1ccc(Cl)cc1 (configuration not stated)
not listed: MKL-1 | MKL-2 | UISO | OV90 | SKOV3 | NIH3T3
inactive: all other assays above

CC/C=C(\C(=O)N[C@@H]1C(=O)N2C(C(=O)OCOC(=O)C(C)(C)C)=C(COC(N)=O)CS[C@H]12)c1csc(N)n1
not listed: NIH3T3 | WaGa | MCC-26
inactive: all other assays above

NC(=O)N/N=C/c1ccc([N+](=O)[O-])o1
14.1 µM (active) and inactive: SKOV3
active: MKL-1 24.3 µM | MKL-2 15.4 µM | WaGa 38.6 µM | HeLa 31.6 µM
31.6 µM (active) and inactive: Es-2
39.8 µM (active) and inactive: Tov-21-G
not listed: JEG-3 | NIH3T3 | CAOV3 | MCC-26
inactive: all other assays above

CC(C)(O)c1ccccc1CC[C@@H](SCC1(CC(=O)O)CC1)c1cccc(/C=C/c2ccc3ccc(Cl)cc3n2)c1
inactive and 35.5 µM (active): SKOV3
not listed: CAOV3 | MCC-26
inactive: all other assays above

Cc1ccc2nc(N)[nH]c(=O)c2c1Sc1ccncc1
inactive: MKL-1 | C33A | Es-2 | Hek293T | OV90 | PA-1 | SKOV3 | Tov-21-G
active: WaGa 3.35 µM | JEG-3 6.31 µM | Tov112D 3.55 µM

CC1=C(/C=C/C(C)=C/C=C/C(C)=C/C(=O)O)C(C)(C)CCC1
not listed: MKL-1 | MKL-2 | NIH3T3 | WaGa
inactive: all other assays above

NC(=O)c1ncn([C@@H]2O[C@H](CO)[C@@H](O)[C@H]2O)n1
inactive: CAOV3 | CASKI | Es-2 | HeLa | Hek293T | JEG-3 | Tov112D

CSc1ccc2c(c1)C(N1CCN(C)CC1)Cc1ccccc1S2 (configuration not stated)
not listed: MKL-1 | MKL-2 | UISO | OV90 | SKOV3 | NIH3T3 | WaGa | CAOV3
inactive: all other assays above
